Records with an inconclusive call do not appear. A number with no mark means an inactive call. The source made the active and inactive calls. Calls come from the whole dose curve; as a rule, active = well fitted inhibition curve with a large enough effect; inconclusive = small, poorly fitted or top-dose-only effect; inactive = flat fitted curve, though single readings scatter.
target: Calcium and integrin-binding protein 1 (Homo sapiens) (UniProt Q99828); assay: Primary qHTS for Identification of Calcium Integrin Binding Protein 1 (CIB1) Competitor (AID 1508620); conditions: CIB1-GST / FITC-alphaIIb peptide fluorescence polarization; series mostly up to 114 µM; activity change, negative = inhibition: at the top concentration; note: top concentration of the series differs between compounds
How it was run: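 Fluorescence polarization competition: GST-tagged CIB1 (1 uM final) preincubated with compound 15 min at room temperature, then FITC-labelled alphaIIb peptide (100 nM final) added. After 15 min at room temperature, polarization read at Ex 480/Em 540.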
% is set by controls: 0 for no effect and ±100 for the full control effect.

Sequence of Calcium and integrin-binding protein 1 (Homo sapiens) (Q99828 whole entry, looked up): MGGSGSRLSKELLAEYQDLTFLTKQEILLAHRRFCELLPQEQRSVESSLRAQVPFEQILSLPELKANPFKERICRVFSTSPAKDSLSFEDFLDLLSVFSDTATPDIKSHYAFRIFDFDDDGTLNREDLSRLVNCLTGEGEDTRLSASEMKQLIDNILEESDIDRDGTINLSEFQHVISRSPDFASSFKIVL

Structure (SMILES) | activity change, negative = inhibition | Potency
OC[C@H]1O[C@@H](OCCc2ccccc2)[C@H](O[C@@H]2OC[C@](O)(CO)[C@H]2O)[C@@H](O)[C@@H]1O | 1.94% [at 57.7 µM] | 
Cc1cc(C)c(CNC(=O)c2cc(-c3ccc(CN4CCOCC4)cc3)cc3c2cnn3C2CCCC2)c(=O)[nH]1 |  | inactive
Nc1nc2c(ncn2[C@@H]2O[C@H](CO)[C@@H](O)[C@H]2O)c(=O)[nH]1 | -6.36% | 
O=C1CC2(CCCC2)[C@H](O)C(=O)N1CCCCN1CCN(c2ncccn2)CC1 | 0.741% | 
COC(=O)[C@H](O)[C@H]1C(C)(C)[C@H](OC(=O)C(C)C)[C@@]2(O)C(=O)[C@]1(C)C1CC[C@]3(C)C(CC(=O)O[C@H]3c3ccoc3)[C@]13O[C@@H]32 (stereo not given in full) | 4.66% [at 30.2 µM] | 
C[C@@H]1O[C@@H](O[C@H]2[C@H](O)[C@@H](C(=O)O)O[C@@H](O[C@H]3CC[C@@]4(C)C(CC[C@]5(C)C4CC=C4C6CC(C)(C)CC[C@]6(C(=O)O)CC[C@]45C)C3(C)C)[C@@H]2O[C@@H]2OC[C@@H](O)[C@H](O)[C@H]2O)[C@H](O)[C@H](O)[C@H]1O (stereo not given in full) | 0.901% [at 30.2 µM] | 
CCC(O)C(C)C1CCC(C(C)C(=O)O)O1 (stereo not given) | -7.26% | 
CC(C)c1cc2c(c(O)c1O)[C@@]13CCCC(C)(C)[C@@H]1[C@H](OC3=O)C2=O | -13.8% [at 57.7 µM] | 
C=C1C[C@]23C[C@H]1CC[C@H]2C1=C[C@H]2OC(=O)[C@@](C)([C@H]1[C@@H]3C(=O)O)[C@H]2O | -10.1% [at 57.7 µM] | 
C=C(C)C1CC[C@]2(C(=O)O)CC[C@]3(C(=O)O)[C@H](CCC4[C@@]5(C)CC[C@H](O)C(C)(C)C5CC[C@]43C)C12 (stereo not given in full) | -0.368% [at 57.7 µM] | 

Source: PubChem BioAssay (NCATS)
